Source: publication PMC11062922 (Nature Chemical Biology, 2023)
Where two headings read alike, the source gives them in different places.

Legend:
Set-up in all cases: species or system human, MV4-11 + K-562 + COLO205 + SK-N-BE2 + OVCAR-8
[1] = tested on: CDK7; details: read-out: apparent Kd, n = 1
[2] = tested on: CDKL5; details: read-out: apparent Kd; compound concentrations:100 nM and 1000 nM (sheet 'Samples'); n = 1
[3] = tested on: ERCC2; details: read-out: apparent Kd, n = 1
[4] = tested on: FER; details: read-out: apparent Kd, n = 1
[5] = tested on: FLT3; details: read-out: apparent Kd, n = 1
[6] = tested on: LATS1; details: read-out: apparent Kd, n = 1
[7] = tested on: MARK4; details: read-out: apparent Kd, n = 1
[8] = tested on: MYLK3; details: read-out: apparent Kd, n = 1
[9] = tested on: PLK4; details: read-out: apparent Kd, n = 1
[10] = tested on: PRKAA1; details: read-out: apparent Kd, n = 1
[11] = tested on: PRKCD; details: read-out: apparent Kd, n = 1
[12] = tested on: PRKCQ; details: read-out: apparent Kd, n = 1
[13] = tested on: PRKD2; details: read-out: apparent Kd, n = 1
[14] = tested on: PTK2B; details: read-out: apparent Kd, n = 1
[15] = tested on: PTK2; details: read-out: apparent Kd, n = 1
[16] = tested on: RPS6KA6; details: read-out: apparent Kd, n = 1
[17] = tested on: STK10; details: read-out: apparent Kd, n = 1
[18] = tested on: TNK2; details: read-out: apparent Kd, n = 1
[19] = tested on: PRKD3; details: read-out: apparent Kd, compound concentrations: 100 nM and 1000 nM (sheet 'Samples'), n = 1
[20] = tested on: DYRK1A; details: read-out: apparent Kd, compound concentrations: 100 nM and 1000 nM (sheet 'Samples'), n = 1
[21] = compound concentrations:100 nM and 1000 nM (sheet 'Samples')

O=C1NC(=O)C(N2CCc3ccccc32)=C1c1ccccc1Cl [SB-373598]
potency estimated from few doses [1, 21]: 93.7 nM | potency estimated from few doses [2]: 1390 nM | potency estimated from few doses [3, 21]: 114 nM | potency estimated from few doses [4, 21]: 183 nM | potency estimated from few doses [5, 21]: 1500 nM | potency estimated from few doses [6, 21]: 994 nM | potency estimated from few doses [7, 21]: 884 nM | potency estimated from few doses [8, 21]: 974 nM | potency estimated from few doses [9, 21]: 273 nM | potency estimated from few doses [10, 21]: 273 nM | potency estimated from few doses [11, 21]: 2190 nM | potency estimated from few doses [12, 21]: 1580 nM | potency estimated from few doses [13, 21]: 1920 nM | potency estimated from few doses [14, 21]: 129 nM | potency estimated from few doses [15, 21]: 173 nM | potency estimated from few doses [16, 21]: 125 nM | potency estimated from few doses [17, 21]: 996 nM | potency estimated from few doses [18, 21]: 108 nM

Cl.Nc1c(C(=O)c2cccc(C#CCN3CCCCC3)c2)cnn1-c1ccc(F)cc1 [RO1154461-001]
potency estimated from few doses ([1]; compound concentrations: 100 nM and 1000 nM (sheet 'Samples'), CATDS: 4.6552483673456102E-2): 74.1 nM | potency estimated from few doses ([3]; compound concentrations: 100 nM and 1000 nM (sheet 'Samples'), CATDS: 5.2130998617594002E-2): 63.2 nM | potency estimated from few doses ([4]; compound concentrations: 100 nM and 1000 nM (sheet 'Samples'), CATDS: 4.9023130772968097E-2): 68.9 nM | potency estimated from few doses ([6]; compound concentrations: 100 nM and 1000 nM (sheet 'Samples'), CATDS: 1.0207334677420601E-2): 1780 nM | potency estimated from few doses ([7]; compound concentrations: 100 nM and 1000 nM (sheet 'Samples'), CATDS: 1.0984902394488599E-2): 1350 nM | potency estimated from few doses ([9]; compound concentrations: 100 nM and 1000 nM (sheet 'Samples'), CATDS: 1.52727578092353E-2): 534 nM | potency estimated from few doses ([10]; compound concentrations: 100 nM and 1000 nM (sheet 'Samples'), CATDS: 1.6696552241267201E-2): 436 nM | potency estimated from few doses ([12]; compound concentrations: 100 nM and 1000 nM (sheet 'Samples'), CATDS: 1.06314955132201E-2): 1520 nM | potency estimated from few doses ([19]; CATDS: 9.8039284052072601E-3): 2110 nM | potency estimated from few doses ([14]; compound concentrations: 100 nM and 1000 nM (sheet 'Samples'), CATDS: 4.70772148713983E-2): 72.9 nM | potency estimated from few doses ([15]; compound concentrations: 100 nM and 1000 nM (sheet 'Samples'), CATDS: 1.89593095974224E-2): 333 nM | potency estimated from few doses ([16]; compound concentrations: 100 nM and 1000 nM (sheet 'Samples'), CATDS: 1.98632860807328E-2): 303 nM | potency estimated from few doses ([17]; compound concentrations: 100 nM and 1000 nM (sheet 'Samples'), CATDS: 1.0028252220669101E-2): 1910 nM | potency estimated from few doses ([18]; compound concentrations: 100 nM and 1000 nM (sheet 'Samples'), CATDS: 5.6879237534392203E-2): 56.1 nM

Cn1ncc2c(N)ncnc21 [SKF-18267]
potency estimated from few doses ([1]; compound concentrations: 100 nM and 1000 nM (sheet 'Samples'), CATDS: 5.5514862333248096E-3): 667 nM | potency estimated from few doses ([20]; CATDS: 3.77369052298554E-3): 1560 nM | potency estimated from few doses ([4]; compound concentrations: 100 nM and 1000 nM (sheet 'Samples'), CATDS: 5.4218087868892397E-3): 697 nM | potency estimated from few doses ([5]; compound concentrations: 100 nM and 1000 nM (sheet 'Samples'), CATDS: 6.0970372773572496E-3): 564 nM | potency estimated from few doses ([6]; compound concentrations: 100 nM and 1000 nM (sheet 'Samples'), CATDS: 3.8471015452543802E-3): 1480 nM | potency estimated from few doses ([7]; compound concentrations: 100 nM and 1000 nM (sheet 'Samples'), CATDS: 3.8950662850455102E-3): 1430 nM | potency estimated from few doses ([8]; compound concentrations: 100 nM and 1000 nM (sheet 'Samples'), CATDS: 3.9686163384318402E-3): 1360 nM | potency estimated from few doses ([9]; compound concentrations: 100 nM and 1000 nM (sheet 'Samples'), CATDS: 4.9790098691835901E-3): 821 nM | potency estimated from few doses ([11]; compound concentrations: 100 nM and 1000 nM (sheet 'Samples'), CATDS: 3.5352355938645099E-3): 1880 nM | potency estimated from few doses ([12]; compound concentrations: 100 nM and 1000 nM (sheet 'Samples'), CATDS: 3.4517086035176399E-3): 2030 nM | potency estimated from few doses ([13]; compound concentrations: 100 nM and 1000 nM (sheet 'Samples'), CATDS: 4.0514258518823199E-3): 1290 nM | potency estimated from few doses ([19]; CATDS: 4.0252223893410396E-3): 1320 nM | potency estimated from few doses ([14]; compound concentrations: 100 nM and 1000 nM (sheet 'Samples'), CATDS: 7.2672167282142302E-3): 423 nM | potency estimated from few doses ([15]; compound concentrations: 100 nM and 1000 nM (sheet 'Samples'), CATDS: 4.9483549300151902E-3): 831 nM | potency estimated from few doses ([16]; compound concentrations: 100 nM and 1000 nM (sheet 'Samples'), CATDS: 7.1387563408407901E-3): 435 nM | potency estimated from few doses ([17]; compound concentrations: 100 nM and 1000 nM (sheet 'Samples'), CATDS: 3.6177977688347301E-3): 1760 nM | potency estimated from few doses ([18]; compound concentrations: 100 nM and 1000 nM (sheet 'Samples'), CATDS: 5.8659667131667897E-3): 604 nM

CCn1c(-c2nonc2N)nc2c(C#CC(C)(C)O)nc(OC[C@@H](N)c3ccccc3)cc21 [GSK938890A]
potency estimated from few doses ([20]; CATDS: 4.9269048258553202E-2): 2060 nM | potency estimated from few doses ([6]; compound concentrations: 100 nM and 1000 nM (sheet 'Samples'), CATDS: 6.3165054409109203E-2): 513 nM

O=C1N=C(Nc2ccccc2)S/C1=C\c1ccc2ncccc2c1 [RO4493940-000]
potency estimated from few doses ([20]; CATDS: 0.176247651150404): 1930 nM

CCn1c(-c2nonc2N)nc2c(C#CC(C)(C)O)nc(OCCNC)cc21.Cl [GSK949675A]
potency estimated from few doses [6, 21]: 401 nM | potency estimated from few doses [12, 21]: 1680 nM

CN(c1ccc(NC(=O)N2CCN(CCCN3CCOCC3)CC2)cc1)c1ccnc(Nc2ccc(CS(C)(=O)=O)cc2)n1.Cl [GW830899A]
potency estimated from few doses ([1]; compound concentrations: 100 nM and 1000 nM (sheet 'Samples'), CATDS: 3.2126813899460802E-2): 560 nM | potency estimated from few doses ([3]; compound concentrations: 100 nM and 1000 nM (sheet 'Samples'), CATDS: 3.5571834197337601E-2): 471 nM | potency estimated from few doses ([4]; compound concentrations: 100 nM and 1000 nM (sheet 'Samples'), CATDS: 2.4500715622852599E-2): 940 nM | potency estimated from few doses ([5]; compound concentrations: 100 nM and 1000 nM (sheet 'Samples'), CATDS: 9.7213478094733505E-2): 119 nM | potency estimated from few doses ([7]; compound concentrations: 100 nM and 1000 nM (sheet 'Samples'), CATDS: 2.1363637318540001E-2): 1290 nM | potency estimated from few doses ([10]; compound concentrations: 100 nM and 1000 nM (sheet 'Samples'), CATDS: 2.4895545924416802E-2): 909 nM | potency estimated from few doses ([12]; compound concentrations: 100 nM and 1000 nM (sheet 'Samples'), CATDS: 2.35958557762035E-2): 1020 nM | potency estimated from few doses ([15]; compound concentrations: 100 nM and 1000 nM (sheet 'Samples'), CATDS: 2.9725199889124199E-2): 643 nM | potency estimated from few doses ([18]; compound concentrations: 100 nM and 1000 nM (sheet 'Samples'), CATDS: 3.2652944878228798E-2): 544 nM
